Consider five compounds from PubChem BioAssay.

Experiment [1] can be described thus: yeast TOR pathway RPL19A-GFP modulators, primary screen, cell-based, S. cerevisiae, multiplex flow cytometry (AID 1862; in the data active = percent of DMSO control GFP below about 86%;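 also: lower values mimic rapamycin by blocking the RPL19A rise seen in DMSO cells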). The settings on record: S. cerevisiae RPL19A-GFP strain, flow cytometry fluorescence, 3 h; at 10 µM; stronger effect = lower value. Background: A flow cytometer gives signals particle by particle.
A short description of experiment [2]: modulators of MEP2-GFP levels in yeast, primary screen, S. cerevisiae, multiplex flow cytometry (AID 1867;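 active = GFP response, as percent of the DMSO control, above the screen-wide mean plus 3 SD, about 139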;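 also: median GFP channel fluorescence of barcode-gated MEP2-GFP cells measured by flow cytometry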). The following applies: S. cerevisiae MEP2-GFP strain, 3 h, at 10 µM, stronger effect = higher value, 100% means same as DMSO wells.
Experiment [3] can be described thus: modulators of CIT2-GFP expression in yeast, primary screen, S. cerevisiae, GFP fusion, multiplex flow cytometry (AID 1870;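 active = percent response above a set limit, the screen-wide mean plus 3 SD, cut at about 130% in these data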;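 also: barcoded CIT2-GFP strain pooled with four other GFP strains with rapamycin as positive control; median GFP fluorescence per well over plate mean of DMSO wells so 100% = DMSO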). The following applies: 3 h, at 10 µM, stronger effect = higher value.
Experiment [4] is described as follows: modulators of LAP4-GFP expression in yeast, primary screen, S. cerevisiae, multiplex flow cytometry (AID 1873;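 active = GFP signal, as percent of the solvent control, above the screen mean plus 3 SD, about 149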). The settings on record: 3 h, at 10 µM, stronger effect = higher value.
The nature of experiment [5]: modulators of AGP1-GFP expression in yeast TOR pathway, primary screen, cell-based, multiplex flow cytometry, S. cerevisiae (AID 1887;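 active = GFP signal above the screen-wide mean plus 3 SD, that is over about 124.5% of the solvent control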;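 also: AGP1-GFP fusion strain of S. cerevisiae within a five-strain barcoded multiplex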). The following applies: 3 h, at 10 µM, stronger effect = higher value.
Experiment [6] can be described thus: inhibitors of CD8+ T cell-vesicle binding, pilot screen, LFA-1/ICAM-1 modulator project, MLPCN validation set, flow cytometry (AID 2523;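 active = response below a set limit, under 55% cells CD8-positive and vesicle-bound, and CD8 cells' 90th-percentile brightness under 279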;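 as to vesicle binding response: mean PE anti-B7-1 fluorescence of CD8+ cells relative to row control; 100% = QL9-loaded vesicles with DMSO vehicle in the same plate row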). The following applies: 2C mouse CD8+ T cells, at 7 µM, stronger effect = lower value; double positive events: measured here: CD8+/vesicle+ event percentage.
Experiment [7] concerns the target Integrin beta-1 (Homo sapiens) + Integrin alpha-4 (Homo sapiens) (UniProt P13612+P05556). Put plainly: inhibition of HUTS-21 binding to VLA-4, pilot screen, VLA-4 allosteric modulator project, U937 cells, HUTS-21 mAb, flow cytometry, validation set (AID 2674;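 active = inhibition above 50%, about 3 SD of the validation set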;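 also: antibody binding induced by the VLA-4 ligand LDV present at three times its Kd; 0% = LDV ligand with antibody and no compound and 100% = antibody without LDV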). The following applies: HUTS-21 LIBS mAb binding, at 6.7 µM, stronger effect = higher value, binding induced by LDV ligand.

The nature of experiment [8]: superoxide lowering in aged yeast cells, pilot screen, validation compound set (AID 2706;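 active = superoxide response below 65% of plate, a cut near 3 SD across the whole screen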;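 also: yeast exposed to compound for one week at 30 degrees C before staining; 100% = mean of all compound wells on the same plate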). The following applies: S. cerevisiae aging, superoxide DHE fluorescence; at 10 µM; stronger effect = lower value.
Experiment [9] has as its target Beta-adrenergic receptor kinase 1 (Homo sapiens) (UniProt P25098). Put plainly: GRK2 binders displacing RNA aptamer, biochemical, validation, human GRK2, bead flow cytometry (AID 488806;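 active = aptamer binding inhibition above 30%, about 3 SD of noise from non-fluorescent compounds; inactive = inhibition at or below 30%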). The following applies: bead-bound GRK2, FAM-aptamer displacement, at 10 µM, stronger effect = higher value.
The target of experiment [10] is Beta-2 adrenergic receptor (Homo sapiens) (UniProt P07550). Put plainly: beta2AR agonists driving receptor internalization, pilot screen, cell-based, FAP fluorogen, flow cytometry, validation set (AID 504459;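 active = percent response above 42, roughly 3 SD of non-fluorescent test compounds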;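 also: agonist-driven loss of surface beta2AR via internalization measured by FAP dye flow cytometry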). The settings on record: Am2.2-beta2AR cells, FAP surface receptor flow cytometry; at 10 µM; stronger effect = higher value.
Experiment [11] addresses AP-2 complex subunit beta (Homo sapiens) (UniProt P63010). Put plainly: inhibitors of arrestin peptide binding to AP2, pilot screen, biochemical, validation set, GST-AP2 beads, flow cytometry (AID 504541;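 active = inhibition above 54%, about 3 SD of non-fluorescent compounds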;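 also: AP2 carries R879A mutation and is captured from E. coli lysate; bead-bound FITC arrestin peptide fluorescence measuring arrestin peptide binding to AP2; 0% = DMSO wells and 100% = excess unlabeled arrestin peptide control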). The settings on record: FITC arrestin peptide, at 10 µM, stronger effect = higher value, AP2 beta2 appendage fragment, R879A mutant.
A short description of experiment [12]: yeast V-ATPase proton transport modulators, S. cerevisiae, pHLuorin, HTS validation (AID 504600; in the data active = response above about 15%;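 also: plate controls were DMSO for no effect and reference compound for full effect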). The settings on record: S. cerevisiae pHLuorin cytosolic pH, at 10 µM, stronger effect = higher value.
In experiment [13] the test system is anti-desmoglein-3 scFv antibody binding to human DSG3. Put plainly: inhibitors of anti-DSG3 scFv binding to DSG3, pilot screen, biochemical, validation compound set, bead-based, flow cytometry (AID 588368).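 Also: signal is the median channel fluorescence of bead-bound GFP antibody.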 The following applies: Protein G beads, DSG3-Fc, scFv-GFP binding, at 10 µM, stronger effect = lower value.
Experiment [14] is described as follows: inhibitors of fungal efflux pumps CDR1, CDR2, MDR1, pilot screen, validation compound set, multiplex, phenotypic (AID 588506;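 active = efflux inhibition above 0.42, the validation set average plus 4 SD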;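 also: Nile Red retained in cells so higher fluorescence means more efflux inhibition; 0 = negative control wells and 1 = enniatin B 25 µM full block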). The settings on record: S. cerevisiae pump-expressing triplex, Nile Red efflux flow cytometry; at 10 µM; stronger effect = higher value; the pumps come from Candida albicans.
Experiment [15] addresses ATP-binding cassette sub-family B member 6 (Homo sapiens) (UniProt Q9NP58). Put plainly: ABCB6 transporter inhibitors, pilot screen, K562-ABCB6 cells, flow cytometry, validation set (AID 588550;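 active = inhibition above the screen-wide mean plus 3 SD, about 51%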;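 also: 0% = DMSO wells and 100% = benzethonium chloride 70 µM positive control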). The settings on record: K562-ABCB6 porphyrin accumulation, 1 h, at 10 µM, stronger effect = higher value.
Experiment [16] is described as follows: promoters of myeloid differentiation in arrested cells, primary screen, cell-based, GFP/MAC1 double positive, flow cytometry, validation set (AID 588685;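 active = differentiation response of at least 50%, scaled between solvent and reference control, from cells with both markers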;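 also: compound exposure lasts four days before antibody staining and flow analysis; 0% = DMSO wells and 100% = 5 µM fulvestrant positive control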). The settings on record: ER-HoxA9 marrow cells, stronger effect = higher value, normalized: vehicle 0, fulvestrant 100.

Each structure is given as a SMILES string. Inconclusive results are not listed. Calls of active or inactive are those of the source.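 The calls were made as follows, unless noted: active = binding below the plate cutoff, the plate median minus 3 SD, with a reading above zero; inconclusive = below the plate cutoff but reading exactly zero; inactive = the rest.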

Sequence of Integrin beta-1 (Homo sapiens) + Integrin alpha-4 (Homo sapiens) (P05556 whole entry, looked up): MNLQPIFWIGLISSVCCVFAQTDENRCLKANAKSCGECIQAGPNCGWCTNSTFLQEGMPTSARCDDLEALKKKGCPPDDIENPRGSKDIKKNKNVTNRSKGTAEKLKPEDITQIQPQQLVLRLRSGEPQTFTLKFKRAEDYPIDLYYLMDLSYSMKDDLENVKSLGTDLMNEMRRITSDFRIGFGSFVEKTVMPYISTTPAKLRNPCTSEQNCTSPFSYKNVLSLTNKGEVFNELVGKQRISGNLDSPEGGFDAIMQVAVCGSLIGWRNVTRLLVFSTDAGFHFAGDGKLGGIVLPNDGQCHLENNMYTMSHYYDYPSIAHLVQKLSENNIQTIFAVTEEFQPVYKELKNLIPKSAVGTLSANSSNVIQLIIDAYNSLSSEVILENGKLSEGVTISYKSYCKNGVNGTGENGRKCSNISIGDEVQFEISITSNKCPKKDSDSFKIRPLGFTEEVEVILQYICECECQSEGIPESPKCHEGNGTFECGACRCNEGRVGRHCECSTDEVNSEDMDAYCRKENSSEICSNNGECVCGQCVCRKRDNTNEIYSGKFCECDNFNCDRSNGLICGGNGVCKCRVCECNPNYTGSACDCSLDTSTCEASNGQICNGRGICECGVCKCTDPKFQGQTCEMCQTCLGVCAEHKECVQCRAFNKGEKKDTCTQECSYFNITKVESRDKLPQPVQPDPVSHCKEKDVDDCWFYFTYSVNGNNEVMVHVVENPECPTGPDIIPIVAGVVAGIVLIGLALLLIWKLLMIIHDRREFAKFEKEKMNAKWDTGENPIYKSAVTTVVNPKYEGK
Sequence of Integrin beta-1 (Homo sapiens) + Integrin alpha-4 (Homo sapiens) (P13612 whole entry, looked up): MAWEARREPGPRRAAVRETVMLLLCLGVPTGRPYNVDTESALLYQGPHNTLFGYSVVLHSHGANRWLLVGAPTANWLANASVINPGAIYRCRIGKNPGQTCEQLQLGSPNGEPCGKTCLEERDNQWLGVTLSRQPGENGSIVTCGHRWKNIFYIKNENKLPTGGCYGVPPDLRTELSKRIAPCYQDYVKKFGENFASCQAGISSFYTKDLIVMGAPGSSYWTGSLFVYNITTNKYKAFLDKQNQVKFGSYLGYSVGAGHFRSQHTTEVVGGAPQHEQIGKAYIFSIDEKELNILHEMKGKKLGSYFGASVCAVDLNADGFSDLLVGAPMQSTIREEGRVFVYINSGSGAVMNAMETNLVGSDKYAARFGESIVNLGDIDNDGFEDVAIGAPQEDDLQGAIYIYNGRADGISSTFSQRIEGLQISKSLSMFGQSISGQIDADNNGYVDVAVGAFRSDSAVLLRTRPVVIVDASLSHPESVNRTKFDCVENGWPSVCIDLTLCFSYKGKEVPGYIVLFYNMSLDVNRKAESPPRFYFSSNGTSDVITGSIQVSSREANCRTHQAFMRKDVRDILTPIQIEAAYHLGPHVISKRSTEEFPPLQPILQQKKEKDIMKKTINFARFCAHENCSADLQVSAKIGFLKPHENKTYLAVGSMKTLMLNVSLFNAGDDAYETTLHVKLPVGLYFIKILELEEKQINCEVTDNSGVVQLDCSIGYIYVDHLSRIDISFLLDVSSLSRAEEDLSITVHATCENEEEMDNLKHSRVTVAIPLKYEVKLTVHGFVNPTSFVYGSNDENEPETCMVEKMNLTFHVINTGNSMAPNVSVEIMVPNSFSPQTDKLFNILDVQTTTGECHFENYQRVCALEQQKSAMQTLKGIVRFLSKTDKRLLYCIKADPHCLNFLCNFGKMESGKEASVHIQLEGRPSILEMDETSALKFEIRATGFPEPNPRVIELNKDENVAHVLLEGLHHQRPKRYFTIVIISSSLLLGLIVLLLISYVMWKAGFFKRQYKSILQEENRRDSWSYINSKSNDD
Sequence of Beta-adrenergic receptor kinase 1 (Homo sapiens) (P25098 whole entry, looked up): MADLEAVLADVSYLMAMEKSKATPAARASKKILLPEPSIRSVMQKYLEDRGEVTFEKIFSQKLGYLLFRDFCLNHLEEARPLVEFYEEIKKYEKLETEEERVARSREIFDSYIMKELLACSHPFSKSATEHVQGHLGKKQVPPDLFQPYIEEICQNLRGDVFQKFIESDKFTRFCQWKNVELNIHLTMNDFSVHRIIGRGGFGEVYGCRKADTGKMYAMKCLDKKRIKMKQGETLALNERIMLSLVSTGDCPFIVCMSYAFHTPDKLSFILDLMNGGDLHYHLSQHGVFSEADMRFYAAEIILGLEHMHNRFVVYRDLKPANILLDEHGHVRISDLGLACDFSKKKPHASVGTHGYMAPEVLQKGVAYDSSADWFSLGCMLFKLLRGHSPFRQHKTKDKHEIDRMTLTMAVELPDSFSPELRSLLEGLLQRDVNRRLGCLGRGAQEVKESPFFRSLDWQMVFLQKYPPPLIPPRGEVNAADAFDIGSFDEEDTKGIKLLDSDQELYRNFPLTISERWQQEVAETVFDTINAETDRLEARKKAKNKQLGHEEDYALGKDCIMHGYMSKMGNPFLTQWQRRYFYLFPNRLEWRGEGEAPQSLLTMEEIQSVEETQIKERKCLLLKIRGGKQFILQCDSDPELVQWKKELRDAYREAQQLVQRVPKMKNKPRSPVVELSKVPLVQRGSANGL
Sequence of ATP-binding cassette sub-family B member 6 (Homo sapiens) (Q9NP58 whole entry, looked up): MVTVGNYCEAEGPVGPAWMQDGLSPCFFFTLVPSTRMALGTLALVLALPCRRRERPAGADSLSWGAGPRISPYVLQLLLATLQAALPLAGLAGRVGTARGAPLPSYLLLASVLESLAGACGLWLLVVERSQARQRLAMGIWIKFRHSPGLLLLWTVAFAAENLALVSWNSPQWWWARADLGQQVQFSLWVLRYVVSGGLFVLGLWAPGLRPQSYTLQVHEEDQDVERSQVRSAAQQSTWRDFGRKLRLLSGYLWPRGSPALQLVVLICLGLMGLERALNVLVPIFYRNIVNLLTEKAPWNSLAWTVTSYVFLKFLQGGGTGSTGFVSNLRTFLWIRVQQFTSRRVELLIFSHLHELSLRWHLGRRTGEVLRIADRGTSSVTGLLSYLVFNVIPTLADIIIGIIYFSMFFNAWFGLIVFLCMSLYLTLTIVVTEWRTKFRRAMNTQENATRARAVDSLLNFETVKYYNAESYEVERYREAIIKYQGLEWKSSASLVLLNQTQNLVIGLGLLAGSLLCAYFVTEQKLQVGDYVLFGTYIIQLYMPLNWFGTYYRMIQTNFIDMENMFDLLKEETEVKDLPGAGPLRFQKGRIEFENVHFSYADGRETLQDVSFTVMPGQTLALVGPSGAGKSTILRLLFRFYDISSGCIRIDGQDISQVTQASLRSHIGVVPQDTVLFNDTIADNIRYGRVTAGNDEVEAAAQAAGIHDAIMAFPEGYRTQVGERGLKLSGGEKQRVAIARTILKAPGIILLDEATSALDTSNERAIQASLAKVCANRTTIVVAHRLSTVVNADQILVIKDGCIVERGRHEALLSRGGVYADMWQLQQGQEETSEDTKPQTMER
Sequence of AP-2 complex subunit beta (Homo sapiens) (P63010 whole entry, looked up, the tested form may be a part, one chain of several): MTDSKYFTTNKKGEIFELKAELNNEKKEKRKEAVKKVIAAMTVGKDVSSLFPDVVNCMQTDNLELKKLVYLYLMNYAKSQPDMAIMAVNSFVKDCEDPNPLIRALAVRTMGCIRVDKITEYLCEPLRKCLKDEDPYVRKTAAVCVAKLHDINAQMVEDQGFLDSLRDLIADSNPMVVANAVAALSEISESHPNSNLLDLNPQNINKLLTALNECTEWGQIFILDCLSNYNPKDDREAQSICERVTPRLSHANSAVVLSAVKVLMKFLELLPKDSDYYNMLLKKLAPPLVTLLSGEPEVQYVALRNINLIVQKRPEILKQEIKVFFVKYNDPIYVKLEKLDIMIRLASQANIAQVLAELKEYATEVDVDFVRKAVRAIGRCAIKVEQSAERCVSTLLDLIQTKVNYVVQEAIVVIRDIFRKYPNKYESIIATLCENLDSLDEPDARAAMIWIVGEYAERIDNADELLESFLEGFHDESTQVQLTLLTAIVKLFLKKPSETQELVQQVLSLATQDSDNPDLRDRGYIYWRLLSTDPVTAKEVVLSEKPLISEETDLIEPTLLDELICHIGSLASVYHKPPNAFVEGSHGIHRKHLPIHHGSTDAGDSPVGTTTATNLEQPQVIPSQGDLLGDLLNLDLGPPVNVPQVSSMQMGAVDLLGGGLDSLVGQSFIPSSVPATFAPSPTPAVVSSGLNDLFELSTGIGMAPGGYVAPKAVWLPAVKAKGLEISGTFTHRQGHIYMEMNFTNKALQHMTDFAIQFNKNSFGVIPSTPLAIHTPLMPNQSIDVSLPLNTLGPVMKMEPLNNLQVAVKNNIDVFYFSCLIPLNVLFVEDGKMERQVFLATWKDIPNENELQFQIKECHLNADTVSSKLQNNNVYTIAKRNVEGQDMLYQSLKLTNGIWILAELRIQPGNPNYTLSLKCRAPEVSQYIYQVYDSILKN
Sequence of Beta-2 adrenergic receptor (Homo sapiens) (P07550 whole entry, looked up): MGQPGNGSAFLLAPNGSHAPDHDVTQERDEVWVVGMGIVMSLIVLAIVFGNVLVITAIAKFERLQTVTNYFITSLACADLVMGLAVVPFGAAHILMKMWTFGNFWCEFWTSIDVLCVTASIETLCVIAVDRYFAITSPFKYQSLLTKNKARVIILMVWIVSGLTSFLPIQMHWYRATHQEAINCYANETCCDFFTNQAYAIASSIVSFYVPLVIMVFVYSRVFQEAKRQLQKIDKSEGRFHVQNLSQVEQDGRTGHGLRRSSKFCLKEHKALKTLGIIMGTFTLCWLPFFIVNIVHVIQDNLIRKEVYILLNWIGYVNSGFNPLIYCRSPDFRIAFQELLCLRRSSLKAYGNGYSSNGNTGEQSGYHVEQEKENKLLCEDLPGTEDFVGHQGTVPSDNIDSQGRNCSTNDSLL

On to `COc1cc(COc2ccc3c(C)c(Cc4ccccc4)c(=O)oc3c2)cc(OC)c1OC`, for which the percent of DMSO control GFP in experiment [1] was 102% (inactive). In addition, the values for the GFP response vs DMSO in experiment [2] and in experiment [4] were 103% (inactive) and 94% (inactive), respectively. In experiment [3], the percent response of DMSO control was 122% (inactive). For the same compound, the GFP response, % of DMSO in experiment [5] was 98.9% (inactive). The double positive events in [6] was 55%. Also, in experiment [6], the vesicle binding response is 38.9% (inactive). For the same compound, the inhibition is 5.77% (inactive) in [7], 3.79% (inactive) in [11] and -5% (inactive) in experiment [15]. The superoxide response (% of plate) in experiment [8] is 117% (inactive). Moreover, the aptamer binding inhibition in experiment [9] is 3% (inactive). For the same compound, the results for the response in experiment [10] and in experiment [12] were 5.22% (inactive) and -1.95% (inactive), respectively. In addition, in experiment [13], the binding (% of control) is 97.2% (inactive). The efflux inhibition (fraction of control) in experiment [14] is 0.08 (inactive). The differentiation response in [16] is 3.18% (inactive).
Regarding `COc1ccc(OC)c(C(=O)c2coc3ccc(O)cc23)c1`, the percent of DMSO control GFP in [1] was 98.7% (inactive). The GFP response vs DMSO in [2] was 109% (inactive); in experiment [4], 146% (inactive). In addition, the percent response of DMSO control in experiment [3] was 94.4% (inactive). In addition, in [5], the GFP response, % of DMSO was 109% (inactive). In addition, the double positive events in experiment [6] was 63.7%. Further, the vesicle binding response in [6] is 192% (inactive). The inhibition in [7] was -2.82% (inactive); in [11], -14.6% (inactive); in experiment [15], 0% (inactive). For the same compound, the superoxide response (% of plate) in experiment [8] is 88.2% (inactive). For the same compound, the aptamer binding inhibition in experiment [9] is 2% (inactive). The response in [10] was -29.6% (inactive); in experiment [12], 4.67% (inactive). Moreover, the binding (% of control) in experiment [13] is 103% (inactive). Also, in experiment [14], the efflux inhibition (fraction of control) is -0.04 (inactive). Besides, the differentiation response in [16] is 0.92% (inactive).
Take `CC(C)CC(NC(=O)CNC(=O)C1O[C@@H]2OC(C)(C)O[C@@H]2[C@H]2OC(C)(C)O[C@@H]12)C(=O)O` (stereo not given in full): the percent of DMSO control GFP in experiment [1] was 101% (inactive). The GFP response vs DMSO in [2] is 104% (inactive); in experiment [4], 99.9% (inactive). Further, in experiment [3], the percent response of DMSO control was 102% (inactive). Further, in experiment [5], the GFP response, % of DMSO was 102% (inactive). In experiment [6], this compound registered a double positive events of 62.4%. The vesicle binding response in experiment [6] was 214% (inactive). The inhibition was -46.1% (inactive) in experiment [7], 9.78% (inactive) in experiment [11] and -3% (inactive) in experiment [15]. The superoxide response (% of plate) in [8] was 97.8% (inactive). Further, the aptamer binding inhibition in [9] was -1% (inactive). In addition, the response was -1.33% (inactive) in experiment [10] and -1.96% (inactive) in [12]. Besides, in experiment [13], the binding (% of control) is 96.9% (inactive). Also, the efflux inhibition (fraction of control) in experiment [14] is -0.04 (inactive). For the same compound, the differentiation response in experiment [16] was 12.9% (inactive).
Take `O=C(Cc1c[nH]c2ccccc12)OCCOC(=O)Cc1c[nH]c2ccccc12`: the percent of DMSO control GFP in experiment [1] was 104% (inactive). In addition, the GFP response vs DMSO was 96.6% (inactive) in experiment [2] and 100% (inactive) in experiment [4]. In addition, in experiment [3], the percent response of DMSO control was 110% (inactive). For the same compound, the GFP response, % of DMSO in [5] is 101% (inactive). Also, the double positive events in experiment [6] is 60.9%. Further, the vesicle binding response in experiment [6] was 111% (inactive). In addition, the figures for the inhibition in [7], in experiment [11] and in experiment [15] were -3.77% (inactive), -12.4% (inactive) and -4% (inactive), respectively. Besides, the superoxide response (% of plate) in [8] is 103% (inactive). In addition, the aptamer binding inhibition in experiment [9] is -1% (inactive). For the same compound, the response in experiment [10] is -3.51% (inactive); in [12], 1.88% (inactive). Moreover, the binding (% of control) in experiment [13] is 99.6% (inactive). In addition, the efflux inhibition (fraction of control) in [14] is -0.12 (inactive). For the same compound, the differentiation response in experiment [16] was -4.57% (inactive).
Regarding `COc1ccccc1CCn1cnc2c3cc(C)ccc3n(C)c2c1=O`, the percent of DMSO control GFP in [1] is 100% (inactive). Also, the GFP response vs DMSO in experiment [2] is 106% (inactive); in experiment [4], 108% (inactive). Also, in experiment [3], the percent response of DMSO control was 105% (inactive). The GFP response, % of DMSO in [5] was 98.8% (inactive). In experiment [6], this compound returned a double positive events of 56.6%. Moreover, in [6], the vesicle binding response was 138% (inactive). The inhibition in experiment [7] is -27.9% (inactive); in [11] it was 9.65% (inactive); in experiment [15], -9% (inactive). The superoxide response (% of plate) in experiment [8] is 94.8% (inactive). The aptamer binding inhibition in experiment [9] is -1% (inactive). The values for the response in experiment [10] and in experiment [12] were -8.23% (inactive) and -3.34% (inactive), respectively. The binding (% of control) in experiment [13] is 101% (inactive). Moreover, the efflux inhibition (fraction of control) in [14] was -0.31 (inactive). For the same compound, the differentiation response in experiment [16] is -14.8% (inactive).

One may read the inhibition as the drop in the measured response relative to a control, in per cent.
